Most compounds without a hit are left out; they make up all but 1.3% or so of the library.
gsp agonist = agonists of gsp mutant (McCune-Albright syndrome); gsp mutant cells, cAMP HTRF, 30 min; Potency, µM (doses to about 76.9 µM), actives largely listed as activators; hit rate 0.13% among 340,000; AID 624287; active = well fitted activation curve with a large enough effect; inconclusive = small, poorly fitted or top-dose-only effect, or another doubt; inactive = no such curve, though single readings can be large or run the other way; cell line not stated here;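 also: phosphodiesterase inhibitor Ro 20-1724 added with compounds to block cAMP breakdown; nearly all actives have a fitted effect of over 60% in size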
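Cells stably selected in G418 were plated at 2000/well, grown 16-24 hr, then given compounds in DMSO with the PDE inhibitor […] (300 uM solution added) for 30 min at 37C; cAMP was read by HTRF.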
RXFP1 antag = RXFP1 (human) relaxin receptor antagonism; activity change, negative = inhibition, % at 57.5 µM; hit rate 0.59% among 350,000; HEK293-RXFP1, relaxin-stimulated cAMP HTRF, 30 min; active compounds read low; Q9HBX9;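 active = activity change of -60% or lower, but not beyond a set lower limit; inconclusive = change between -60% and -40%, or beyond the set limit; inactive = change above -40%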
pAkt inh = inhibitors of Akt phosphorylation; hit rate 0.32% among 360,000; activity change, % for hits at 50 µM; AID 651550; Neuro2A IGF-stimulated pAkt S473 HTRF, 20 min; active compounds read low; in the data active = activity change below about -80%; inconclusive = mostly about -51% to -80%
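Neuro2A cells in DMEM with 0.5% FBS, overnight at 37 deg C, given compound at single 50 µM final, then IGF (6 nM final) for 20 min at 37 deg C. Lysed; phospho-Akt Ser473 by HTRF after 24 h, 665/615 ratio.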
TSHR antagonist = antagonists of human thyroid stimulating hormone receptor; P16473; TSHR-expressing cells, TSH-stimulated cAMP HTRF, 2 h; active compounds read low; activity change, negative = inhibition, % at 11.5 µM; hit rate 0.2% among 330,000; AID 504810;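 active = activity change below a set negative limit, meaning inhibition stronger than a set level, cut at about -70% in these data; inconclusive = activity change between two set negative limits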
Target sequence (P16473 whole entry, looked up): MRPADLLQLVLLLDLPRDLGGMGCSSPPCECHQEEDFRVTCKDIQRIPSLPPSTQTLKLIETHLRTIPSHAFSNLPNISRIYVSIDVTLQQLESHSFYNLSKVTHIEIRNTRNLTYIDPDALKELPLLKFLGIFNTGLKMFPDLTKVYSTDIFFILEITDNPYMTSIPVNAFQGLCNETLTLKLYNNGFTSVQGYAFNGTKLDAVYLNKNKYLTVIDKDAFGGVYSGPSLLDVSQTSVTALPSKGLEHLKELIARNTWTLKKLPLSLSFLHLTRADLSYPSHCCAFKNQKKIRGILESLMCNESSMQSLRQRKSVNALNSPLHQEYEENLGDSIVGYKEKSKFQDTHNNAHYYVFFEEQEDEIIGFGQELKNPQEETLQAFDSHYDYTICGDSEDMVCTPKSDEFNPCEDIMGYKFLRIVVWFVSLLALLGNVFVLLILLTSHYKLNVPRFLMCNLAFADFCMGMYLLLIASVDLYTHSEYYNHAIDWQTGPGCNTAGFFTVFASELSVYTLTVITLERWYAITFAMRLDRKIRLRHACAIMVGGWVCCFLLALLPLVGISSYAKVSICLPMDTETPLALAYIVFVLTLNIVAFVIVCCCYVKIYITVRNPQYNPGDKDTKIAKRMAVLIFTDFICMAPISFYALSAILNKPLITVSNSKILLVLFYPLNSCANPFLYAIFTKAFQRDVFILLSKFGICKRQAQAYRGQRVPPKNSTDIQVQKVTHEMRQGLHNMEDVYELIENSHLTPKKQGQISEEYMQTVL
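Inhibition of cAMP made by TSHR-expressing cells under TSH stimulation (4nM final, EC80; 2 h, 37 deg C) is quantified with a one-step lysis HTRF kit, anti-cAMP cryptate versus cAMP-d2.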
gsp antag = antagonists of gsp mutant (McCune-Albright syndrome); gsp-mutant cells, cAMP HTRF, 30 min; Potency, µM (highest dose often 76.9 µM), usual class: inhibitors; hit rate 0.4% among 340,000; AID 624288; calls by dose curve; cell line not stated here;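 also: intracellular cAMP measured with PDE inhibitor Ro 20-1724 present during compound exposure; nearly all actives have a fitted effect of over 65% in size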
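Cells, 2000/well, grown 16–24 h in DMEM 10% FBS with 0.5 mg/ml G418, then compounds plus […] (300 uM addition stock), 30 min at 37C. cAMP read by HTRF (cAMP-d2 and anti-cAMP antibody-K in lysis buffer) after 30 min RT.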
RXFP1 agonist = activates the human relaxin receptor RXFP1; HEK293T-RXFP1 cAMP TR-FRET, 30 min; response scale: percent of porcine relaxin response, buffer zero; Potency, µM (series often up to 57.5 µM), most hits filed as activators; hit rate 0.3% among 370,000; AID 2676; active = well fitted activation curve with a large enough effect; inconclusive = small, poorly fitted or top-dose-only effect; also: nearly all actives have a fitted effect of over 60% in size
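cAMP rise read by TR-FRET after 30 min, 37C compound exposure (up to 58 uM) in RXFP1-transfected HEK293 cells with Ro 20174 present. EC50 from Hill-equation fits, with 29 nM porcine relaxin as 100% and buffer as basal.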
Numbers stand for hits; n = inactive; u = inconclusive; x = not tested or not shown; [ ] = another dose, or the depositor's remark.

SMILES	gsp agonist	RXFP1 antag	pAkt inh	TSHR antagonist	gsp antag	RXFP1 agonist
COc1ccccc1NS(=O)(=O)c1cccc(NC(=O)c2[nH]c(C)c(C(C)=O)c2C)c1	n	n	n	n	u	n
COc1ccc(-c2nnc(NC(=O)c3ccc(F)cc3)o2)cc1	n	x	n	n	n	n
COc1ccccc1CNC(=O)C1(C)CCN1C(=O)C1(c2ccccc2)CC1 (stereo unspecified)	x	x	n	x	x	x
Cc1ccc(NC(=O)N2CCCC2C(=O)NCCc2ccccc2)cc1 (stereo unspecified)	n	n	-121%	n	n	n
COc1ccc(N2CCN(C(=O)[C@H](C)NC(=O)c3ccccc3Cl)CC2)cc1	n	n	n	-99	n	n
Cc1cccc(S(=O)(=O)Nc2nc3ccccc3nc2Nc2ccc3c(c2)OCO3)c1	n[15.4 µM]	n	n	n	28µM	n
CCOC(=O)N1CCN(c2c(F)cc3[nH]c(=S)[nH]c3c2Br)CC1	n	-65	n	n	n	n
c1ccc(CSc2nc3ncncc3[nH]2)cc1	u	n	n	n	n	n
O=C(NCc1ccccn1)c1ccc(Cn2c(=S)[nH]c3ccccc3c2=O)cc1	n	-77.5	n	n	n	n
Cc1cc(N/N=C\c2ccccc2)nc(-c2ccccc2O)n1	n[15.4 µM]	n	n	n	n	n
CCn1c(/C=C/c2ccc(O)cc2)nc2ccccc2c1=O	n[15.4 µM]	-71	n	n	n	n
COCCNC(=O)c1ccc(Cn2c(=S)[nH]c3cc4c(cc3c2=O)OCO4)cc1	n	-103.9	n	n	n	n
CCN1C(=O)[C@H]2[C@@H](c3ccc(-c4ccc(F)cc4)c(OC)c3)N[C@@](CC(C)C)(C(=O)OC)[C@H]2C1=O	x	x	x	n	x	n
COc1ccc(C(=O)NCc2nnc(SCC(=O)N3CCOCC3)o2)cc1OC	u	n	n	n	n	n
O=C(CSc1nnnn1C1CCCCC1)Nc1ccc(F)cc1	n[15.4 µM]	n	n	n	x	n
Cc1ccc(C(CC(=O)NCC2(c3ccccc3)CCCC2)c2ccccc2)c(O)c1 (stereo unspecified)	x	-65	x	x	x	n
CN(Cc1ccccc1Cl)C(=O)c1cc2ccccc2o1	n	n	n	-102	n	n
Cc1ccc(N(CC(=O)NCCc2ccc(F)cc2)S(=O)(=O)c2ccc(Cl)c([N+](=O)[O-])c2)c(C)c1	n	n	n	n	25µM	n
Cc1cccc(C)c1-n1nnnc1SCC(=O)N1CCNC1=O	n	n	n	n	n	n
CSc1nc2c(c(=O)[nH]c(=O)n2C)n1Cc1ccccc1Cl	n	n	n	n	n	n
O=S1(=O)C=C(Sc2nc3cc(Cl)ccc3o2)c2ccccc21	n	n	n	-78	n	n
N#CCCn1cc(CNC2CCC(O)CC2)c2ccccc21 (stereo unspecified)	n[15.4 µM]	n	n	n	n	n
O=C(Nc1ccc(Nc2ccccc2)cc1)c1ccc(Br)o1	n	-68	n	n	u	n
CCN(CC)c1ccc(NC(=O)c2cccn2-c2nnc(N3CCCCC3)s2)c(C)c1	x	-60	x	x	x	n
COc1ccc(-n2c(-c3ccc(C)cc3)cc3c2CC(C)(C)CC3=O)c(OC)c1	x	-62.1	x	x	x	n
SMILES	gsp agonist	RXFP1 antag	pAkt inh	TSHR antagonist	gsp antag	RXFP1 agonist
CN(C(=O)COc1ccccc1C(=O)NCCOc1ccccc1)c1ccccc1	n	n	n	n	35µM	n
O=C(CCN1C(=O)c2ccccc2S1(=O)=O)Nc1ccc(F)cc1F	n	n	n	n	n	n
COC(=O)c1cc(C)nc2c1c(=O)nc(SCc1c(C)cc(C)cc1C)n2C1CC1	x	n	x	x	x	n
Cc1ccc(C)n1-c1ccc(C(=O)N2CCOCC2)cc1	n	n	-106.3%	n	n	n
O=C1CC2(CCCC2)CC(=O)N1	x	n	x	x	x	x
CC(=O)OCc1cnc(C)c2oc(=O)c(C(=O)Nc3cccc(F)c3)cc12	x	x	x	x	x	n
Cc1ccc(NC(=O)c2nc[nH]c2C(=O)N[C@@H](C)C(=O)OC(C)(C)C)cc1	x	x	n	n	n	n
COCc1nn2cc(-c3ccc(C)cc3)nc2s1	x	x	x	x	x	n
